Assay results published in PubChem BioAssay (Tox21).
Values without a mark were called inactive. Results filed as inconclusive are left out. Entries that show only a call come without a potency. Activity calls are given as the source filed them. Calls come from the whole dose curve; as a rule, active = well fitted curve in the direction sought with a large enough effect in the repeat runs; inconclusive = weak or mixed curves; inactive = no such curve, though single readings can be large; an effect the other way counts as inactive or inconclusive.

Experiments:
[1] = qHTS RealTime-Glo MT Cell Viability Assay in HepG2 cells - 24 hour (AID 1224867); note: nearly all actives have a fitted effect of over 50% in size
In short: (§1)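 Real-time, nonlytic viability: 600 HepG2 cells/well mixed with NanoLuc enzyme plus prosubstrate; 5 h settle, compound (DMSO) added by pintool; luminescence monitored over 40 h at 37 C.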

[2] = qHTS RealTime-Glo MT Cell Viability Assay in HEK293 cells - 32 hour (AID 1224868); note: top concentration of the series differs between compounds; nearly all actives have a fitted effect of over 50% in size
In short: (§2)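 Cells + reagent dispensed (600 cells/well, HEK293) → 5 h at 37 C/5% CO2 → 23 nL compound in DMSO pinned → 40 h at 37 C → luminescence read at 0, 8, 16, 24, 32, 40 h.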

[3] = A CellTox Green Cytotoxicity Assay to monitor cytotoxicity in HEK293 cells - 0 hour (AID 1224869); note: nearly all actives have a fitted effect of over 50% in size
In short: (§3)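 Read-out: fluorescence of a cell-impermeant cyanine dye staining DNA of dead cells, proportional to cytotoxicity. HEK293, 600 cells/well with reagent, compound (23 nL DMSO) added after 5 h; reads at 0, 8, 16, 24, 32, 40 h.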

[4] = qHTS RealTime-Glo MT Cell Viability Assay in HepG2 cells - 40 hour (AID 1224870); note: nearly all actives have a fitted effect of over 50% in size
In short: (§4)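 HepG2 cells (600/well) mixed with RealTime-Glo MT reagent, settled 5 h at 37 C/5% CO2 before compound addition. Nonlytic NanoLuc luminescence from viable-cell prosubstrate reduction read repeatedly during 40 h treatment at 37 C.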

[5] = A CellTox Green Cytotoxicity Assay to monitor cytotoxicity in HEK293 cells - 40 hour (AID 1224871); note: nearly all actives have a fitted effect of over 45% in size
In short: as §3

[6] = qHTS RealTime-Glo MT Cell Viability Assay in HepG2 cells - 8 hour (AID 1224873); note: nearly all actives have a fitted effect of over 55% in size
In short: as §4

[7] = qHTS RealTime-Glo MT Cell Viability Assay in HEK293 cells - 40 hour (AID 1224874); conditions: RealTime-Glo luminescence; max response: active compounds read low; note: nearly all actives have a fitted effect of over 50% in size
In short: (§5)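 Luminescence readout at each listed time point; HEK293, 600 cells/well, RealTime-Glo MT reagent added with cells; compounds pinned (23 nL in DMSO) after 5 h at 37 C; continuous culture at 37 C.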

[8] = A CellTox Green Cytotoxicity Assay to monitor cytotoxicity in HEK293 cells - 24 hour (AID 1224875); note: series mostly up to about 77 µM; nearly all actives have a fitted effect of over 45% in size
In short: as §3

[9] = A CellTox Green Cytotoxicity Assay to monitor cytotoxicity in HepG2 cells - 16 hour (AID 1224876); note: nearly all actives have a fitted effect of over 45% in size
In short: (§6)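 HepG2, 600 cells/well premixed w/ CellTox Green; 5 h settle, 37 C/5% CO2; pintool cpd add (DMSO); 37 C, 40 h; fluorescence read at 0, 8, 16, 24, 32, 40 h.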

[10] = qHTS RealTime-Glo MT Cell Viability Assay in HepG2 cells - 32 hour (AID 1224877); note: nearly all actives have a fitted effect of over 55% in size
In short: as §1

[11] = A CellTox Green Cytotoxicity Assay to monitor cytotoxicity in HepG2 cells - 24 hour (AID 1224878); note: nearly all actives have a fitted effect of over 45% in size; note: potency is the fitted concentration of half-maximal effect
In short: as §6

[12] = A CellTox Green Cytotoxicity Assay to monitor cytotoxicity in HepG2 cells - 40 hour (AID 1224879); note: nearly all actives have a fitted effect of over 40% in size
In short: as §6

[13] = qHTS RealTime-Glo MT Cell Viability Assay in HEK293 cells - 0 hour (AID 1224880)
In short: as §5

[14] = A CellTox Green Cytotoxicity Assay to monitor cytotoxicity in HEK293 cells - 32 hour (AID 1224881); note: nearly all actives have a fitted effect of over 40% in size
In short: as §3

[15] = A CellTox Green Cytotoxicity Assay to monitor cytotoxicity in HepG2 cells - 0 hour (AID 1224882); note: nearly all actives have a fitted effect of over 35% in size
In short: as §6

[16] = A CellTox Green Cytotoxicity Assay to monitor cytotoxicity in HepG2 cells - 32 hour (AID 1224883); note: nearly all actives have a fitted effect of over 50% in size
In short: as §6

[17] = A CellTox Green Cytotoxicity Assay to monitor cytotoxicity in HEK293 cells - 8 hour (AID 1224884); note: nearly all actives have a fitted effect of over 35% in size
In short: as §3

[18] = qHTS RealTime-Glo MT Cell Viability Assay in HepG2 cells - 16 hour (AID 1224885); note: nearly all actives have a fitted effect of over 50% in size
In short: as §1

[19] = qHTS RealTime-Glo MT Cell Viability Assay in HEK293 cells - 24 hour (AID 1224886)
In short: as §2

[20] = qHTS RealTime-Glo MT Cell Viability Assay in HEK293 cells - 16 hour (AID 1224872)
In short: as §2

## CNC(=O)NC
[1]
  outcome: inactive
[2]
  Potency: inactive
[3]
  Potency: inactive
[4]
  outcome: inactive
[5]
  Potency: inactive
[6]
  outcome: inactive
[7]
  max response: 1.12%
[8]
  Potency: inactive
[9]
  Potency: inactive
[10]
  outcome: inactive
[11]
  Potency: inactive
[12]
  Potency: inactive
[13]
  outcome: inactive
[14]
  Potency: inactive
[15]
  Potency: inactive
[16]
  Potency: inactive
[17]
  Potency: inactive
[18]
  outcome: inactive
[19]
  Potency: inactive

## NS(=O)(=O)c1ccc(Cl)c(S(N)(=O)=O)c1
[1]
  outcome: inactive
[2]
  Potency: inactive
[3]
  Potency: inactive
[4]
  outcome: inactive
[5]
  Potency: inactive
[6]
  outcome: inactive
[7]
  max response: 13.4%
[8]
  Potency: inactive
[9]
  Potency: inactive
[10]
  outcome: inactive
[11]
  Potency: inactive
[12]
  Potency: inactive
[15]
  Potency: inactive
[16]
  Potency: inactive
[17]
  Potency: inactive
[18]
  outcome: inactive
[19]
  Potency: inactive

## CCCCCN(CCCOC)C(=O)C(CCC(=O)O)NC(=O)c1ccc(Cl)c(Cl)c1 (stereo not given)
[1]
  outcome: inactive
[2]
  Potency: inactive
[3]
  Potency: inactive
[4]
  outcome: inactive
[5]
  Potency: inactive
[6]
  outcome: inactive
[7]
  max response: -0.0123%
[8]
  Potency: inactive
[13]
  outcome: inactive
[14]
  Potency: inactive
[17]
  Potency: inactive
[18]
  outcome: inactive
[19]
  Potency: inactive

## CCCCCCCCCCCCCCCCCCN(C)C
[1]
  outcome: inactive
[2]
  Potency: inactive
[3]
  Potency: inactive
[4]
  outcome: inactive
[20]
  Potency: inactive
[6]
  outcome: inactive
[7]
  max response: 0.677%
[9]
  Potency: inactive
[10]
  outcome: inactive
[11]
  Potency: inactive
[12]
  Potency: inactive
[13]
  outcome: inactive
[15]
  Potency: inactive
[16]
  Potency: inactive
[18]
  outcome: inactive
[19]
  Potency: inactive

## COc1ccc(OC)c(NC(=O)CC(C)=O)c1
[1]
  outcome: inactive
[2]
  Potency: inactive
[3]
  Potency: inactive
[5]
  Potency: inactive
[20]
  Potency: inactive
[6]
  outcome: inactive
[7]
  max response: 2.24%
[8]
  Potency: inactive
[9]
  Potency: inactive
[10]
  outcome: inactive
[11]
  Potency: inactive
[12]
  Potency: inactive
[13]
  outcome: inactive
[14]
  Potency: inactive
[15]
  Potency: inactive
[16]
  Potency: inactive
[17]
  Potency: inactive
[18]
  outcome: inactive
[19]
  Potency: inactive

## Cc1c(C(C)C)c(=O)n(-c2ccccc2)n1C
[1]
  outcome: inactive
[2]
  Potency: inactive
[3]
  Potency: inactive
[5]
  Potency: inactive
[20]
  Potency: inactive
[6]
  outcome: inactive
[7]
  max response: 3.94%
[8]
  Potency: inactive
[9]
  Potency: inactive
[10]
  outcome: inactive
[11]
  Potency: inactive
[12]
  Potency: inactive
[13]
  outcome: inactive
[14]
  Potency: inactive
[15]
  Potency: inactive
[16]
  Potency: inactive
[17]
  Potency: inactive
[18]
  outcome: inactive
[19]
  Potency: inactive

## CCN(CCO)c1cccc(C)c1
[1]
  outcome: inactive
[2]
  Potency: inactive
[3]
  Potency: inactive
[5]
  Potency: inactive
[20]
  Potency: inactive
[6]
  outcome: inactive
[7]
  max response: 6.86%
[8]
  Potency: inactive
[9]
  Potency: inactive
[10]
  outcome: inactive
[11]
  Potency: inactive
[12]
  Potency: inactive
[13]
  outcome: inactive
[14]
  Potency: inactive
[15]
  Potency: inactive
[16]
  Potency: inactive
[17]
  Potency: inactive
[18]
  outcome: inactive
[19]
  Potency: inactive

## O=C(COCCOCCOCC(=O)Nc1c(I)cc(I)c(C(=O)O)c1I)Nc1c(I)cc(I)c(C(=O)O)c1I
[1]
  outcome: inactive
[2]
  Potency: inactive
[3]
  Potency: inactive
[4]
  outcome: inactive
[6]
  outcome: inactive
[7]
  max response: 3.14%
[9]
  Potency: inactive
[10]
  outcome: inactive
[11]
  Potency: inactive
[12]
  Potency: inactive
[13]
  outcome: inactive
[15]
  Potency: inactive
[16]
  Potency: inactive
[18]
  outcome: inactive
[19]
  Potency: inactive

## CC(Cl)COP(=O)(OCC(C)Cl)OCC(C)Cl (stereo not given)
[1]
  outcome: inactive
[2]
  Potency: inactive
[3]
  Potency: inactive
[4]
  outcome: inactive
[5]
  Potency: inactive
[6]
  outcome: inactive
[7]
  max response: -0.188%
[8]
  Potency: inactive
[9]
  Potency: inactive
[11]
  Potency: inactive
[12]
  Potency: inactive
[13]
  outcome: inactive
[14]
  Potency: inactive
[15]
  Potency: inactive
[16]
  Potency: inactive
[17]
  Potency: inactive
[18]
  outcome: inactive
[19]
  Potency: inactive

## Cc1cc(C)cc([N+](=O)[O-])c1
[1]
  outcome: inactive
[2]
  Potency: inactive
[3]
  Potency: inactive
[4]
  outcome: inactive
[5]
  Potency: inactive
[6]
  outcome: inactive
[7]
  max response: -13.7%
[8]
  Potency: inactive
[9]
  Potency: inactive
[10]
  outcome: inactive
[11]
  Potency: 55.6 µM (active)
[13]
  outcome: inactive
[14]
  Potency: inactive
[15]
  Potency: inactive
[17]
  Potency: inactive
[18]
  outcome: inactive
[19]
  Potency: inactive

## Cc1nc2ccccc2c(=O)o1
[1]
  outcome: inactive
[2]
  Potency: inactive
[3]
  Potency: inactive
[4]
  outcome: inactive
[6]
  outcome: inactive
[7]
  max response: 5.55%
[8]
  Potency: inactive
[9]
  Potency: inactive
[10]
  outcome: inactive
[11]
  Potency: inactive
[12]
  Potency: inactive
[13]
  outcome: inactive
[15]
  Potency: inactive
[16]
  Potency: inactive
[18]
  outcome: inactive
[19]
  Potency: inactive

## Oc1ccccc1Cc1ccccc1O
[1]
  outcome: inactive
[3]
  Potency: inactive
[5]
  Potency: inactive
[6]
  outcome: inactive
[8]
  Potency: inactive
[9]
  Potency: inactive
[10]
  outcome: inactive
[13]
  outcome: inactive
[14]
  Potency: inactive
[15]
  Potency: inactive
[17]
  Potency: inactive
[18]
  outcome: inactive
